Legend:
Conditions in all cases: concentration: 1 μM, replicates: in singlicate; n = 1
[1] = test system: CAMK1
[2] = test system: CAMK2A
[3] = test system: CAMK2B
[4] = test system: CAMK2D
[5] = test system: CAMK2G
[6] = test system: CAMK4
[7] = test system: CAMKK1
[8] = test system: CAMKK2
[9] = test system: CASK
[10] = test system: T1, CDC2L1
T1 construct: gene CDK11B

[11] = test system: CDC2L2
[12] = test system: T2, CDC2L5
T2 construct: gene CDK13

[13] = test system: T3, CDK11
T3 construct: gene CDK19

[14] = test system: CDK2
[15] = test system: CDK3
[16] = test system: CDK4-cyclinD1
[17] = test system: CDK4-cyclinD3
[18] = test system: CDK4
[19] = test system: CDK5
[20] = test system: CDK7
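Note: KINOMEscan kinase panel screen.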

Structure (SMILES) | %Inh [1] [%] | %Inh [2] [%] | %Inh [3] [%] | %Inh [4] [%] | %Inh [5] [%] | %Inh [6] [%] | %Inh [7] [%] | %Inh [8] [%] | %Inh [9] [%] | %Inh [10] [%] | %Inh [11] [%] | %Inh [12] [%] | %Inh [13] [%] | %Inh [14] [%] | %Inh [15] [%] | %Inh [16] [%] | %Inh [17] [%] | %Inh [18] [%] | %Inh [19] [%] | %Inh [20] [%]
Cc1ccc(C)c(NC(=O)Nc2ccc(C)c(-c3ccc(C(=O)Nc4ccncc4)cc3)c2)c1 [GSK1398473] | 8 | 0 | 0 | 0 | 25 | 0 | 12 | 27 | 0 | 0 | 5 | 0 | 74 | 0 | 0 | 0 | 2 | 0 | 2 | 0
COc1ccc(C2=C(Nc3cccc(O)c3)C(=O)NC2=O)cc1 [SB-390766] | 23 | 0 | 0 | 11 | 0 | 0 | 0 | 0 | 39 | 0 | 0 | 0 | 93.8 | 98.3 | 42 | 20 | 9 | 35 | 0 | 0
CN(c1ccc(F)c(NC(=O)c2cccc(OC(C)(C)C#N)c2Cl)c1)c1ccc2nc(NC(=O)C3CC3)sc2n1 | 0 | 1 | 0 | 0 | 8 | 0 | 10 | 0 | 0 | 0 | 0 | 0 | 0 | 0 | 1 | 4 | 7 | 12 | 0 | 24
CC(C)c1nc(-c2ccc(F)c(NS(=O)(=O)c3c(F)cccc3F)c2)c(-c2ccnc(Nc3ccc(N4CCOCC4)nc3)n2)s1 [GSK1804250] | 54 | 0 | 0 | 7 | 27 | 0 | 17 | 21 | 0 | 0 | 0 | 0 | 2 | 95.5 | 35 | 26 | 0 | 87 | 51 | 10
CCn1cnc2c(NCc3ccccc3)ncnc21 [SKF-96418] | 0 | 0 | 0 | 0 | 0 | 7 | 0 | 1 | 25 | 0 | 0 | 10 | 0 | 0 | 0 | 0 | 0 | 8 | 0 | 0
CN(C)c1ncnc2nc[nH]c12 [SKF-31736] | 0 | 12 | 0 | 29 | 29 | 0 | 15 | 25 | 41 | 0 | 0 | 11 | 0 | 0 | 17 | 0 | 0 | 25 | 0 | 0
Cn1cc(-c2ccc3c(c2)CCN3C(=O)Cc2cc(F)cc(C(F)(F)F)c2)c2c(N)ncnc21 [GSK2635225] | 5 | 0 | 0 | 0 | 12 | 0 | 0 | 8 | 2 | 5 | 24 | 0 | 95.2 | 6 | 4 | 0 | 0 | 32 | 0 | 11
O=C(Nc1n[nH]c2nc(-c3ccccc3O)ccc12)C1CC1 [SB-711880] | 0 | 0 | 0 | 0 | 0 | 0 | 3 | 0 | 13 | 0 | 0 | 11 | 0 | 37 | 22 | 25 | 17 | 0 | 0 | 7
CNc1nccc(-c2ccc3c(N)n[nH]c3c2)n1 [GSK2206003] | 24 | 14 | 31 | 33 | 33 | 0 | 10 | 13 | 21 | 10 | 17 | 0 | 0 | 23 | 19 | 7 | 0 | 31 | 0 | 23
CCNC(=O)/C=C/c1n[nH]c2cc(Sc3ccccc3C(=O)NC)ccc12 | 7 | 0 | 0 | 17 | 27 | 0 | 10 | 33 | 40 | 10 | 0 | 9 | 10 | 0 | 39 | 0 | 0 | 1 | 41 | 23

From paper PMC5540273 (PLoS ONE, 2017)
